# From the supplement of paper PMC6555819
# What was measured:
# Experiment in all cases: PBM binding z-score (relative to random genomic background probes); higher = stronger binding; sequences stand for … in GC…GCGATTGACAGCGTAGAATGAAGG
# [1] = system: RARb homodimer (NR concentration 270 nM)
# Outline: (§1)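 The probes on custom Agilent 4×180K protein-binding microarrays were double-stranded, with 34-nt variable regions bearing direct-repeat seeds, single-nucleotide variants, half-site ablations and random human genomic background sequences. Incubation lasted 1 h with ligand-free nuclear receptor dimers in PBS pH 7.4, 2% milk, 0.02% Triton X-100, 1 mM DTT, 0.2 mg/mL BSA and 0.4 mg/ml salmon testes DNA. Antibodies against each partner (one per run) detected bound dimers, and fluorescence scans were regression-normalized. Binding z-scores take the random background probes as reference.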
# [2] = system: RARg:RXRa (NR concentration 270 nM, RXRa partner concentration 90 nM)
# Outline: as §1
# [3] = system: RARg homodimer (NR concentration 270 nM)
# Outline: as §1
# [4] = system: RXRa DBDmut IVT, anti-RXR (DBD mutation: RXRa K156A/R161A, NR concentration 90 nM)
# Outline: as §1
# [5] = system: RXRa homodimer (NR concentration 180 nM)
# Outline: as §1
# [6] = system: THRa:RXRa (NR concentration 90 nM, RXRa partner concentration 90 nM)
# Outline: as §1
# [7] = system: THRa homodimer (NR concentration 90 nM)
# Outline: as §1
# [8] = system: VDR homodimer (NR concentration 270 nM)
# Outline: as §1
Sequence,PBM binding z-score [1],PBM binding z-score [2],PBM binding z-score [3],PBM binding z-score [4],PBM binding z-score [5],PBM binding z-score [6],PBM binding z-score [7],PBM binding z-score [8]
AGTCAAAGTTCAGCTAGGTAACGTAAGATATGCT,3.28,4.23,5.17,3.2,2.96,2.46,0.0376,2.26
TCATATAGGTAAATGCTAGGTGAAAGACCGATCT,0.314,0.683,0.454,1.44,1.15,1.32,0.328,0.112
AGAACGCGGGCACGCTGAGTTGATAGCAGAGTAG,-0.459,0.0245,0.351,-0.368,0.141,-0.476,-1.01,0.0842
ATCGAAAGGTCGTGAGGTGAATATACAGAAAGGC,3.06,4.98,3.95,1.72,5.61,3.72,1.77,1.24
CCTACTGGGCCATCAGGTCACTGATATCAACGTT,2.82,2.28,2.5,-0.0787,1.54,3.34,3.44,0.813
CCTCGGAGGACAACAGGAGGACAGAGCTGCCAGA,1.1,1.11,1.41,-0.107,0.167,1.61,0.577,0.157
TCTGCTAGTTCAACGATGGTCAGCTAATCTGCTA,0.82,0.768,1.03,1.32,0.188,0.928,-1.34,0.129
GCTCGGAGGAGAAGGTCAGAGCTTTGTCCGTAGA,2.4,2.15,2.28,-0.281,2.08,1.15,-0.793,-0.592
TCTTGTAGATCAGCAGGTGAAGAAAGCTGGCCAA,-0.153,-0.237,-0.356,0.475,0.184,0.0556,-0.332,-0.766
GATACAGCGTCAGCTAGAGGCCAGAGTATGGAAA,-0.524,-0.0653,0.0489,-0.648,-0.444,-0.787,-0.942,-0.804
GCTGGTAGGTCAACTGATGGTCAGCTAAAGCTCG,3.79,5.73,5.34,1.57,3.65,2.54,0.0326,0.11
ATCGAAAGGTCGACGGTGAGTATACCCACCCGAA,2.53,4.19,3.92,0.878,4.27,1.88,-0.262,0.289
ATATGTAAGTTACATCCGGGTCATTCAGGCTATG,2.56,1.71,1.21,1.07,2.15,3.43,2.33,3.16
TCTGCTAGGTCAGTTGGTCAGCAAACGAGCTGCC,2.52,2.78,3.8,0.526,0.98,1.35,-0.0215,-0.695
GCTTGTAAATCAAGGTTAAGAAAGACTAAGCTAA,0.189,0.539,0.0583,0.137,0.942,1.5,-0.456,-0.374
CATACAGGGTCAGCTAGGCCAGAATAGGGACGGC,3.37,4.33,4.34,1.53,4.26,3.04,1.13,0.805
TGTCAAAGTTCAAAGGTAACCTAAGTATCCACAC,3.92,6.15,5.71,4.52,7.11,3.64,0.627,3.92
CAAACTTGGTCACGAAAGGTCAAAGTCGAATGAC,4.71,6.15,6.2,1.4,7.01,4.07,0.947,3.11
CCTCCGAGGACAACAGGAGGTCAGAGCTGCCAGA,3.75,3.41,3.21,0.726,2.02,3.58,2.36,1.61

Sequence,PBM binding z-score [1],PBM binding z-score [2],PBM binding z-score [3],PBM binding z-score [4],PBM binding z-score [5],PBM binding z-score [6],PBM binding z-score [7],PBM binding z-score [8]
TCTCGGAAGACACGAAGGTCAGAGCTTTCCAGAG,3.02,1.39,1.67,0.484,1.61,1.09,-0.118,0.195
AGTCAAAGTTAAGGACGAGGTAACGTAAAGCACG,0.455,0.647,0.899,-0.752,0.474,3.19,2.65,-0.263
ATCTCTAGGTAAGACTCAGTTCAGTTAAGAACGC,0.724,0.306,0.466,0.735,-0.175,1.44,0.728,1.6
GCATCTAGGTAATACAAGGTGAAAGTCCGATTGT,0.893,0.422,0.244,-0.0985,0.576,3.63,1.22,-0.188
TCATATAGGTCATACAGGTGAAAGTCGGCATCTA,3.8,5.21,5.03,2.68,5.27,3.42,0.973,1.81
TCTATTAGCTGATTAGGGCAACCGAAACAGCGGA,-0.0375,0.212,0.313,0.509,0.233,0.211,-0.143,-0.58
ATATGTAGGTTAAGAGTCATTCAGGTTGGTTCGC,1.26,1.23,1.13,0.882,1.53,1.24,0.283,1.24
CGTCCAAGGTCAGAGAGGTCAGTAAATGCCGAGT,5.22,5.95,7.02,3.45,5.43,4.24,2.87,5.99
ATCTCTAGGTAACCAAGTACAGTGAATGCCGAAC,0.221,0.424,0.577,0.152,0.115,0.827,0.385,0.365
GCTATTCGTTGAAAGGGCAACCGAATGATTCTCG,1.85,1.23,1.21,0.319,0.916,0.348,-0.335,-0.329
CCTTACGCGTCACGAGGTTATAGCACGACGAGCG,0.644,0.881,0.604,0.705,1.38,1.51,0.967,0.734
ACTAGCAGGCCAACTTTGGGTCACTCAAACAAAG,2.34,2.46,1.61,-0.27,0.885,2.62,1.19,0.371
ATATGCAGGTTACATCCGGGTCATTCAGGCTATG,2.86,4.04,2.1,0.784,3.53,3.97,2.19,2.77
TGAATGAGGTTAAAGATCAGGGACCGTGGCGTCG,0.662,2.38,0.948,0.631,3.61,2.39,0.453,0.608
CCTGATAGGTCATGGTCAGCTAATCTACAGTATG,3.69,5.08,5.2,1.57,5.33,2.46,0.212,0.195
AATACAGGGTCATCGTAGGCCAGACTACGCACAG,2.36,5.54,5.13,3.61,6.23,4.74,1.68,2.65
TCAGACAGGTCAAGGTAACTCAGGTACGCAGTCG,3.61,4.57,4.8,2.07,4.44,3.33,1.49,0.989
GATACAGGGTCAAGGCCTGAGTACGCGTATTGAT,3.54,5.4,5.41,2.19,5.69,3.37,0.931,2.52
AGAATGAGGTTACCAAAGAGCAGGGAAACGCTTG,0.563,1.8,1.43,0.987,2.24,2.73,0.573,0.0969

Sequence,PBM binding z-score [1],PBM binding z-score [2],PBM binding z-score [3],PBM binding z-score [4],PBM binding z-score [5],PBM binding z-score [6],PBM binding z-score [7],PBM binding z-score [8]
CCTAGCTGGTCAAGGTCACACACGCTATAGGTAC,4.06,4.56,4.74,1.82,4.92,3.97,3.76,2.88
ACTAGCAGGCCAAGGTTCACTCAAGATTAGTCCG,1.66,1.53,1.15,1.75,1.58,1.31,0.0178,3.42
CTCGAAAGGTCGGTTGAGGTGAGTATCCGGATAA,2.38,2.82,2.94,0.858,2.31,5.01,1.34,0.136
TCTATTAGTTGAAGGGCAACCTACGAGTCCGTTT,1.2,0.698,0.806,1.51,0.858,0.233,-0.0206,1.42
AGTCAAAGTTCATATAGGTAACGTAAGATATGCT,3.55,5.1,5.32,4.83,4.41,2.28,-0.342,5.14
ACTATTAGTTGACTTAAGGCAACCGATACGACGC,0.11,0.623,0.592,0.8,0.347,2.4,0.592,0.124
TCTGCTAGGTCAACGATGGCCAGCTAATCTGCTA,2.85,3.75,4.72,0.868,2.35,2.6,0.486,-0.708
AGAACGAGGGCAATGAGTTGATCGCACGGGTGGC,0.965,0.967,1.42,2.25,0.774,1.14,-0.233,3.08
TCTGCTAGGTCAGTTAGTCAGCTAACGAGCTGCC,1.99,2.4,3.3,0.561,0.813,0.906,-0.364,-0.726
GCTGCTAGGTCAACTGATGGTCAGCTATAGCTCG,3.72,5.34,5.69,1.79,3.41,3.03,1.11,-0.0243
ATCTCTGGGTAAAAGTTCAGTGAATCCCGAGGAT,2.6,2.36,2.45,0.812,1.69,0.969,-0.0851,1.53
CAAACTAGGTCACCGGCAGGTCAAAGTCCGCATG,5.08,7.9,7.05,2.05,6.42,4.37,3.02,2.72
ACTTACGAGTCAACGAGGTTATAGCACGCGTATA,0.874,1.07,0.785,0.637,1.59,2.04,0.474,0.877
TCCAGTTGGTCACGGAGGTCACACACGACGGGTA,4.6,4.87,4.79,1.11,4.8,3.84,2.09,2.65
TGTCAAAGTTCCAAGGTAACGTAAGTATCCACAC,0.222,0.298,0.719,-0.251,0.443,1.72,1.09,-0.0741
AGTTAAAGTTCAGGACGAGGTAACGTAAAGCACG,3.04,4.5,4.39,3.27,2.72,3.85,1.96,2.43
TTGCCTAGGTCATGCGGGCCAGTATAGTGTCGGC,2.96,3.93,4.33,0.791,2.76,3.08,0.807,0.421
TAGCCTAGGTCAGATCCGGCCAGTATACGCTATA,2.26,2.41,3.5,-0.288,1.41,3.4,0.0339,-0.271
GGAACGAGGGCAAGTTGATATCAGAGTTTGATGG,1.7,1.66,2.58,2.63,0.916,1.46,0.151,2.21
